# Experimental data reported in the supplement of paper PMC12282887.
# ± gives the standard deviation of the averaged measurements.
# Legend:
# Assay in all cases: promoter activity interaction Z-score (Lux/OD deviation from empty-vector control); higher = stronger promoter induction by the compound
# [1] = tested on: E. coli BW25113 acrABp lux reporter
# How it was run: (§1)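 Four 1:2 dilutions of each compound were tested in biological duplicates on E. coli BW25113 carrying low-copy luxCDABE promoter reporters, either wild type or deleted for one of three genes. Cultures of 40 µl LB Lennox in 384-well plates were kept at 37°C and read for OD600 and luminescence every 30 min for 12 h. Integration windows were 0–8 h for wild type and 1–9 h for deletion strains, and wells under 10% of the median growth value were discarded. The score is a Z-transformed residual of growth-normalised luminescence relative to a control fit.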
# [2] = tested on: E. coli BW25113 marRABp lux reporter
# How it was run: as §1
# [3] = tested on: E. coli BW25113 micFp lux reporter
# How it was run: as §1
# [4] = tested on: E. coli BW25113 ompFp lux reporter
# How it was run: as §1
# [5] = tested on: E. coli BW25113 robp lux reporter
# How it was run: as §1
# [6] = tested on: E. coli BW25113 soxSp lux reporter
# How it was run: as §1
# [7] = tested on: E. coli BW25113 tolCp lux reporter
# How it was run: as §1
# [8] = 7 µg/ml, genetic background: wild type
# [9] = 7 µg/ml, genetic background: ΔmarA
# [10] = 7 µg/ml, genetic background: Δrob
# [11] = 7 µg/ml, genetic background: ΔsoxS
# [12] = 14 µg/ml, genetic background: wild type
# [13] = 14 µg/ml, genetic background: ΔmarA
# [14] = 14 µg/ml, genetic background: Δrob
# [15] = 14 µg/ml, genetic background: ΔsoxS
# [16] = 28 µg/ml, genetic background: wild type
# [17] = 28 µg/ml, genetic background: ΔmarA
# [18] = 28 µg/ml, genetic background: Δrob
# [19] = 28 µg/ml, genetic background: ΔsoxS
# [20] = 56.1 µg/ml, genetic background: wild type
# [21] = 56.1 µg/ml, genetic background: ΔmarA
# [22] = 56.1 µg/ml, genetic background: Δrob
# [23] = 56.1 µg/ml, genetic background: ΔsoxS
compound,measurement,setting,value
COc1cc(NS(=O)(=O)c2ccc(N)cc2)ncn1 [Sulfamonomethoxine],promoter activity interaction Z-score,[1]; [8],-0.0629 ± 0.12
same,promoter activity interaction Z-score,[1]; [9],-0.0827 ± 0.19
same,promoter activity interaction Z-score,[1]; [10],-0.194 ± 0.069
same,promoter activity interaction Z-score,[1]; [11],-0.131 ± 0.45
same,promoter activity interaction Z-score,[1]; [12],-0.0954 ± 0.051
same,promoter activity interaction Z-score,[1]; [13],0.444 ± 0.69
same,promoter activity interaction Z-score,[1]; [14],0.0478 ± 0.2
same,promoter activity interaction Z-score,[1]; [15],-0.102 ± 0.4
same,promoter activity interaction Z-score,[1]; [16],0.289 ± 0.03
same,promoter activity interaction Z-score,[1]; [17],0.686 ± 0.39
same,promoter activity interaction Z-score,[1]; [18],0.139 ± 0.014
same,promoter activity interaction Z-score,[1]; [19],-0.0503 ± 0.27
same,promoter activity interaction Z-score,[1]; [20],0.594 ± 0.059
same,promoter activity interaction Z-score,[1]; [21],1.43 ± 0.56
same,promoter activity interaction Z-score,[1]; [22],1.32 ± 0.6
same,promoter activity interaction Z-score,[1]; [23],0.654 ± 0.63
same,promoter activity interaction Z-score,[2]; [8],0.165 ± 0.29
same,promoter activity interaction Z-score,[2]; [9],0.199 ± 0.22
same,promoter activity interaction Z-score,[2]; [10],0.0754 ± 0.022
same,promoter activity interaction Z-score,[2]; [11],-0.0457 ± 0.27
same,promoter activity interaction Z-score,[2]; [12],0.419 ± 0.21
same,promoter activity interaction Z-score,[2]; [13],0.246 ± 0.58
same,promoter activity interaction Z-score,[2]; [14],-0.0243 ± 0.36
same,promoter activity interaction Z-score,[2]; [15],-0.0217 ± 0.15
same,promoter activity interaction Z-score,[2]; [16],0.52 ± 0.32
same,promoter activity interaction Z-score,[2]; [17],0.729 ± 0.45
same,promoter activity interaction Z-score,[2]; [18],0.602 ± 0.038
same,promoter activity interaction Z-score,[2]; [19],0.101 ± 0.14
same,promoter activity interaction Z-score,[2]; [20],1.09 ± 0.8
same,promoter activity interaction Z-score,[2]; [21],1.14 ± 0.16
same,promoter activity interaction Z-score,[2]; [22],1.18 ± 0.4
same,promoter activity interaction Z-score,[2]; [23],1.04 ± 0.46
same,promoter activity interaction Z-score,[3]; [8],-0.11 ± 0.081
same,promoter activity interaction Z-score,[3]; [9],-0.104 ± 0.066
same,promoter activity interaction Z-score,[3]; [10],0.00985 ± 0.087
same,promoter activity interaction Z-score,[3]; [11],-0.0124 ± 0.09
same,promoter activity interaction Z-score,[3]; [12],0.129 ± 0.024
same,promoter activity interaction Z-score,[3]; [13],-0.112 ± 0.13
same,promoter activity interaction Z-score,[3]; [14],-0.0554 ± 0.081
same,promoter activity interaction Z-score,[3]; [15],0.0346 ± 0.00076
same,promoter activity interaction Z-score,[3]; [16],-0.113 ± 0.28
same,promoter activity interaction Z-score,[3]; [17],0.0381 ± 0.13
same,promoter activity interaction Z-score,[3]; [18],-0.0788 ± 0.15
same,promoter activity interaction Z-score,[3]; [19],-0.00695 ± 0.03
same,promoter activity interaction Z-score,[3]; [20],0.345 ± 0.27
same,promoter activity interaction Z-score,[3]; [21],-0.0779 ± 0.035
same,promoter activity interaction Z-score,[3]; [22],0.446 ± 0.3
same,promoter activity interaction Z-score,[3]; [23],0.145 ± 0.15
same,promoter activity interaction Z-score,[4]; [8],0.897 ± 1
same,promoter activity interaction Z-score,[4]; [9],0.44 ± 0.78
same,promoter activity interaction Z-score,[4]; [10],0.229 ± 0.2
same,promoter activity interaction Z-score,[4]; [11],0.152 ± 0.17
same,promoter activity interaction Z-score,[4]; [12],0.907 ± 0.69
same,promoter activity interaction Z-score,[4]; [13],0.36 ± 0.52
same,promoter activity interaction Z-score,[4]; [14],0.708 ± 0.82
same,promoter activity interaction Z-score,[4]; [15],0.102 ± 0.078
same,promoter activity interaction Z-score,[4]; [16],1.05 ± 0.98
same,promoter activity interaction Z-score,[4]; [17],1.11 ± 0.74
same,promoter activity interaction Z-score,[4]; [18],0.731 ± 0.18
same,promoter activity interaction Z-score,[4]; [19],0.341 ± 0.13
same,promoter activity interaction Z-score,[4]; [20],2.04 ± 0.99
same,promoter activity interaction Z-score,[4]; [21],2.09 ± 0.78
same,promoter activity interaction Z-score,[4]; [22],2.95 ± 1.7
same,promoter activity interaction Z-score,[4]; [23],1.94 ± 0.43
same,promoter activity interaction Z-score,[5]; [8],1.09 ± 0.49
same,promoter activity interaction Z-score,[5]; [9],0.0134 ± 0.083
same,promoter activity interaction Z-score,[5]; [10],-0.027 ± 0.51
same,promoter activity interaction Z-score,[5]; [11],-0.114 ± 0.21
same,promoter activity interaction Z-score,[5]; [12],1.2 ± 0.46
same,promoter activity interaction Z-score,[5]; [13],-0.0907 ± 0.34
same,promoter activity interaction Z-score,[5]; [14],0.416 ± 0.81
same,promoter activity interaction Z-score,[5]; [15],-0.326 ± 0.46
same,promoter activity interaction Z-score,[5]; [16],0.911 ± 0.12
same,promoter activity interaction Z-score,[5]; [17],1.16 ± 0.43
same,promoter activity interaction Z-score,[5]; [18],0.643 ± 0.1
same,promoter activity interaction Z-score,[5]; [19],0.227 ± 0.12
same,promoter activity interaction Z-score,[5]; [20],2 ± 0.41
same,promoter activity interaction Z-score,[5]; [21],2.2238 ± 0.0018
same,promoter activity interaction Z-score,[5]; [22],1.45 ± 0.23
same,promoter activity interaction Z-score,[5]; [23],1.99 ± 0.18
same,promoter activity interaction Z-score,[6]; [8],-0.238 ± 0.08
same,promoter activity interaction Z-score,[6]; [9],-0.23 ± 0.096
same,promoter activity interaction Z-score,[6]; [10],-0.34 ± 0.09
same,promoter activity interaction Z-score,[6]; [11],-0.327 ± 0.54
same,promoter activity interaction Z-score,[6]; [12],-0.126 ± 0.13
same,promoter activity interaction Z-score,[6]; [13],-0.374 ± 0.052
same,promoter activity interaction Z-score,[6]; [14],-0.287 ± 0.064
same,promoter activity interaction Z-score,[6]; [15],-0.322 ± 0.51
same,promoter activity interaction Z-score,[6]; [16],-0.403 ± 0.15
same,promoter activity interaction Z-score,[6]; [17],-0.289 ± 0.029
same,promoter activity interaction Z-score,[6]; [18],-0.503 ± 0.07
same,promoter activity interaction Z-score,[6]; [19],-0.224 ± 0.42
same,promoter activity interaction Z-score,[6]; [20],-0.28 ± 0.14
same,promoter activity interaction Z-score,[6]; [21],-0.0803 ± 0.1
same,promoter activity interaction Z-score,[6]; [22],-0.502 ± 0.17
same,promoter activity interaction Z-score,[6]; [23],-0.113 ± 0.36
same,promoter activity interaction Z-score,[7]; [8],-0.23 ± 0.84
same,promoter activity interaction Z-score,[7]; [9],0.608 ± 0.35
same,promoter activity interaction Z-score,[7]; [10],0.27 ± 0.051
same,promoter activity interaction Z-score,[7]; [11],-0.223 ± 1.2
same,promoter activity interaction Z-score,[7]; [12],1.12 ± 0.49
same,promoter activity interaction Z-score,[7]; [13],-0.382 ± 0.79
same,promoter activity interaction Z-score,[7]; [14],-0.826 ± 0.66
same,promoter activity interaction Z-score,[7]; [15],0.183 ± 1.1
same,promoter activity interaction Z-score,[7]; [16],-0.0377 ± 0.24
same,promoter activity interaction Z-score,[7]; [17],1.63 ± 0.99
same,promoter activity interaction Z-score,[7]; [18],-0.142 ± 0.15
same,promoter activity interaction Z-score,[7]; [19],0.453 ± 0.22
same,promoter activity interaction Z-score,[7]; [20],0.726 ± 1
same,promoter activity interaction Z-score,[7]; [21],0.457 ± 1.5
same,promoter activity interaction Z-score,[7]; [22],-0.189 ± 0.24
same,promoter activity interaction Z-score,[7]; [23],0.283 ± 0.55
